PubChem BioAssay AID1159537 (DiRusso Lab, Biochemistry Department, University of Nebraska, 2015)
The campaign covered roughly 44,000 compounds. About 370 (0.84%) were called active. No rule for the calls is given here. For the sample, actives were picked, then their nearest neighbours and some compounds at random.

test: inducers of TAG accumulation in Chlamydomonas, primary screen, qHTS, Chlamydomonas reinhardtii (AID 1159537); settings: Nile Red fluorescence, 72 h, screened at 10 µM (by protocol);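 also: hits raise Nile Red signal meaning more stored TAG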

| SMILES | outcome |
| --- | --- |
| Cc1ccc2oc(-c3ccc(C)c(N)c3)nc2c1 | inactive |
| CCOc1ccc(N2C(=O)CC(SCC(=O)Nc3ccc(F)cc3)C2=O)cc1 (stereo unspecified) | inactive |
| O=C(Cc1ccc(Cl)cc1)N1CCN(c2ccc(Cl)cc2[N+](=O)[O-])CC1 | inactive |
| Clc1ccc(OCCCCN2CCOCC2)c(Br)c1 | active |
| Cc1ccc(C(=O)N(Cc2ccccc2)C(C)C)cc1[N+](=O)[O-] | inactive |
| CC(=O)NC1=C(N2CCN(Cc3ccccc3)CC2)C(=O)c2ccccc2C1=O | active |
| O=C(COc1ccc([N+](=O)[O-])cc1)Nc1ccc(Cl)cc1 | inactive |
| CCCc1ccc(OCC(O)CN2CCN(CCO)CC2)cc1 (stereo unspecified) | inactive |
| Cc1cc(N/C=C/C(=O)c2cccs2)no1 | inactive |
| Cc1cccc(C)c1OCC(=O)Nc1ccc([N+](=O)[O-])cc1 | inactive |
| O=C(COc1ccc(Br)cc1)Nc1ccc(N2CCOCC2)cc1 | inactive |
| Cc1ccc(CN2CCOCC2)c(C)c1 | inactive |
| COc1ccccc1CNC1CCC(C)C1 (stereo unspecified) | inactive |
| O=C(Nc1ccccc1)N1CCN(Cc2ccccc2)CC1 | inactive |
| COc1ccc(/C=C(/NC(=O)c2ccco2)C(=O)Nc2ccc([N+](=O)[O-])cc2)cc1 | inactive |
| CN(C)CCNC(=O)c1ccc(Cl)cc1 | inactive |
| COc1ccc(N(CC(=O)N(C)Cc2ccccc2)S(C)(=O)=O)cc1OC | inactive |
| COc1cc(/C=C(\C#N)c2nc3ccc(C)cc3[nH]2)c(Br)cc1O | inactive |
| O=C(Nc1ccc([N+](=O)[O-])cc1Br)c1ccncc1 | inactive |
| CCCC1CCc2c(sc(NC(=O)C3C4C=CC(C4)C3C(=O)O)c2C(N)=O)C1 (stereo unspecified) | inactive |
| CCOc1ccc(CN2CCCN(C)CC2)cc1 | inactive |
| Cc1cc(OCCCCN2CCOCC2)ccc1C(C)C | active |
| COc1ccc(N=C2NC(=O)CC(C(=O)Nc3ccc(Cl)cc3)S2)cc1 (stereo unspecified) | inactive |
| O=C1CC(N2CCCCCC2)C(=O)N1c1ccccc1 (stereo unspecified) | inactive |
| CCOc1ccc(C(=O)NCCc2ccc(F)cc2)cc1 | inactive |
| Cc1ccc(C(C)C)c(OCC(O)CN2CCCC(C)C2)c1 (stereo unspecified) | inactive |

| SMILES | outcome |
| --- | --- |
| Cc1ccc(C(=O)Nc2cccc(O)c2)cc1S(=O)(=O)N1CCC(C)CC1 | inactive |
| CCc1ccc(OCCN2CCCC(C)C2)cc1 (stereo unspecified) | inactive |
| CCOc1ccccc1NC1=NS(=O)(=O)c2ccccc21 | inactive |
| Cc1ccc(CNC(=O)c2ccccc2Br)cc1 | inactive |
| NC(=O)c1c(NC(=O)COc2ccc([N+](=O)[O-])cc2)sc2c1CCCC2 | inactive |
| Cc1ccc(SCC(=O)Nc2ccc3c(c2)OCCO3)cc1 | inactive |
| Cc1cccc(NC(=O)C(=O)NC(C)c2ccccc2)c1 (stereo unspecified) | inactive |
| O=C(COc1ccc(Br)cc1Cl)NCCO | inactive |
| NC(=O)c1ccc(NC(=O)C(Sc2ccccc2)c2ccccc2)cc1 (stereo unspecified) | inactive |
| O=C1CC(N2CCc3ccccc3C2)C(=O)N1c1ccc([N+](=O)[O-])cc1 (stereo unspecified) | active |
| Cn1c(SCC(=O)Nc2cccc([N+](=O)[O-])c2)nc2ccccc21 | inactive |
| Clc1ccc(-n2nnnc2SCc2nn[nH]n2)cc1 | inactive |
| Clc1ccc(OCc2nc(-c3cccnc3)no2)c(Cl)c1 | inactive |
| NC(N)=NS(=O)(=O)c1ccc(NC(=O)c2ccc([N+](=O)[O-])cc2)cc1 | inactive |
| CC(=O)c1cc2c(cc1NC(=O)c1ccccc1Cl)OCCO2 | inactive |
| CC(=O)c1nc2cc([N+](=O)[O-])ccc2n1Cc1ccccc1 | active |
| CCCCOc1ccc(N2C(=O)CC(N3CCN(c4ncccn4)CC3)C2=O)cc1 (stereo unspecified) | inactive |
| CC(=O)c1ccc(-c2ccc(C=O)o2)cc1 | inactive |
| O=C(O)c1ccccc1C(=O)c1ccc(O)cc1O | inactive |
| Clc1ccc(OCCN2CCCCCC2)cc1 | inactive |
| O=C(Nc1cccc(Cl)c1Cl)c1ccc(I)o1 | inactive |
| CS(=O)(=O)N(CC(=O)N1CCCC1)c1ccc(I)cc1 | inactive |
| CC1(C)Cc2ccccc2/C(=C(\C#N)C(=O)Nc2cccc([N+](=O)[O-])c2)N1 | inactive |
| O=C(NCC1CCNCC1)C(=O)NC1CCCCC1 | inactive |
| Cc1cc(C)c(S(=O)(=O)NCCCN2CCOCC2)cc1Br | active |
| O=C(Nc1cccc(Cl)c1)Nc1ccccn1 | inactive |

| SMILES | outcome |
| --- | --- |
| Cc1cccc(OCC(=O)Nc2cc(-c3nc4ncccc4o3)ccc2C)c1 | inactive |
| C=CCn1c(=O)c(C2=NS(=O)(=O)c3ccccc3N2)c(O)c2ccccc21 | inactive |
| COc1ccc(C(=O)N2CCC(C(=O)Nc3ccc(OCc4ccccc4)cc3)CC2)cc1 | inactive |
| COc1ccc(CNC(=O)C(c2ccccc2)c2ccccc2)cc1 | inactive |
| CCOC(=O)N1CCN(C2CCN(CC)CC2)CC1 | inactive |
| O=S(=O)(Nc1cccc(O)c1)c1ccc(-c2ccccc2)cc1 | inactive |
| Clc1ccc(OCCOCCN2CCCC2)c(Br)c1 | active |
| CC(C(=O)NCc1ccncc1)N(c1ccccc1)S(C)(=O)=O (stereo unspecified) | inactive |
| Clc1cc(Br)ccc1OCCCCN1CCOCC1 | active |
| CCCCOc1ccc(N2C(=O)CC(N3CCN(c4ccccn4)CC3)C2=O)cc1 (stereo unspecified) | inactive |
| O=C(c1ccc([N+](=O)[O-])cc1)N1CCN(c2cccc(Cl)c2)CC1 | inactive |
| O=C(COc1ccc(Br)cc1)N1CCN(c2ccccc2F)CC1 | inactive |
| COc1ccccc1N1CCN(S(=O)(=O)c2cccc3cccnc23)CC1 | inactive |
| CC1=C(C(=O)Nc2ccc(C)cn2)C(c2cccc(Cl)c2Cl)C2=C(CCCC2=O)N1 (stereo unspecified) | inactive |
| COc1ccc(Cl)cc1N(CC(=O)NCC1CCCO1)S(C)(=O)=O (stereo unspecified) | inactive |
| Cc1ccc(C(=O)N2CCN(c3ccccc3)CC2)cc1 | inactive |
| Cc1ccccc1N(C(F)F)S(=O)(=O)c1cc([N+](=O)[O-])ccc1C | inactive |
| c1ccc(CCc2nc(-c3ccncc3)no2)cc1 | active |
| Cc1ccc(NC(=O)c2ccccc2Br)cc1C | inactive |
| CN1CCN(C(=O)c2sc3cc(Cl)ccc3c2Cl)CC1 | active |
| COc1cccc(OCCOc2ccc(C)cc2OC)c1 | inactive |
| CC1CCN(c2ccc(C(=O)O)cc2[N+](=O)[O-])CC1 | inactive |
| COCCN1C(=O)C(O)=C(C(=O)c2ccc(C)o2)C1c1cccc(Cl)c1 (stereo unspecified) | inactive |
| CC(=O)N1CCN(Cc2c(Cl)cccc2Cl)CC1 | inactive |
| COc1ccc(-c2cn3c4ccccc4n(CCN4CCOCC4)c3n2)cc1 | inactive |
| O=C(/C=C/c1ccc(-c2ccccc2Cl)o1)c1ccco1 | inactive |

| SMILES | outcome |
| --- | --- |
| Cc1cc(C)c(NC(=O)c2ccc(F)cc2)c(C)c1 | inactive |
| COc1cc(C(=O)Nc2sc3c(c2C(N)=O)CCC3)cc(OC)c1OC | inactive |
| CCOc1ccc(NC(=O)C(=O)NCc2ccccc2OC)cc1 | inactive |
| Cc1ccc(NS(=O)(=O)c2ccc(C(C)(C)C)cc2)cn1 | inactive |
| OCCN1CCN(C2CCN(Cc3ccc(Cl)cc3)CC2)CC1 | inactive |
| CC1(C)CC(=O)c2cnc3cc(-c4ccccc4)nn3c2C1 | inactive |
| O=C1CC(NCCc2ccccc2)C(=O)N1c1ccc(F)cc1 (stereo unspecified) | inactive |
| Cc1cc(C)nc(NS(=O)(=O)c2ccc(N/C=C\C(=O)c3cccs3)cc2)n1 | inactive |
| O=C(Cc1ccc(F)cc1)NCc1ccncc1 | inactive |
| Cc1cc(=O)[nH]c(SCc2ccc(Cl)cc2)n1 | inactive |
| CCOc1ccccc1NC(=O)COc1ccc(Br)c(C)c1 | inactive |
| O=C(CCCc1ccccc1)Nc1cccc(Cl)c1 | inactive |
| O=C(c1ccc([N+](=O)[O-])cc1)N1CCN(C2CCCC2)CC1 | inactive |
| COc1ccccc1/C=C(/C#N)c1nc2ccccc2[nH]1 | inactive |
| O=C(Nc1cccc(Cl)c1Cl)c1ccc(CN2CCOCC2)cc1 | inactive |
| CC(=O)c1ccc(NC(=O)c2ccc(CN(c3ccccc3)S(C)(=O)=O)cc2)cc1 | inactive |
| C(=C\c1ccccc1)/CN1CCN(CC2CCCCC2)CC1 | active |
| OCCN(Cc1ccccc1)Cc1ccc(-c2ccccc2)cc1 | inactive |
| O=C(Nc1cccc(F)c1)N1CCN(c2ccccc2F)CC1 | inactive |
| CN(C)CCCn1cnc2ccccc21 | inactive |
| Cc1ccc(-c2nc(-c3cccnc3)no2)cc1Cl | inactive |
| Cc1ccc(C(=O)c2ccc(N3CCN(C)CC3)c([N+](=O)[O-])c2)cc1 | active |
| CCC(=O)Nc1ccccc1C(=O)N1CCN(Cc2ccccc2)CC1 | inactive |
